Compound activity from PubChem BioAssay.
Shown are actives, neighbours in structure and some others; about 14% of the full set was active somewhere.
USP17 block – blocks human USP17 ubiquitin-rhodamine cleavage | inhibition, % at 50 µM | A8MUK1 | AID 1645855 | actives 6.5% (n = 47,000) | purified USP17, Ub-rhodamine cleavage fluorescence, 3 h
USP8 inh – human USP8 deubiquitinase inhibition | P40818 | purified USP8, Ub-rhodamine cleavage fluorescence, 30 min | inhibition, % at 20 µM | actives 4.2% (n = 47,000) | AID 1645853
USP30 inh – human USP30 deubiquitinase inhibition; Q70CQ3; purified USP30, Ub-rhodamine cleavage fluorescence; inhibition, % at 25 µM; actives 5.3% (n = 47,000); AID 1645860
USP28 block – inhibitors of human USP28 deubiquitinase; purified USP28, Ub-rhodamine cleavage fluorescence, 30 min; inhibition, % at 25 µM; actives 3% (n = 47,000)
USP10 inh – inhibitors of human USP10 deubiquitinase. inhibition, % at 20 µM. Q14694. purified USP10, Ub-rhodamine fluorescence, 60 min. actives 1.1% (n = 47,000). AID 1645856
The depositor's hits bear a star; . = no result given. No stated cut-off is given here; in the data, active means inhibition above about 30%; inactive means the rest.

SMILES	USP17 block	USP8 inh	USP30 inh	USP28 block	USP10 inh
N#Cc1ccc(N2C[C@@H]3OCC(=O)N(Cc4ccccn4)[C@@H]3C2)nc1	-30	-249	0	-4	0
COc1ccc(-n2nnc(C(=O)Nc3ccccc3F)c2C)cc1	10	16	25	12	3
O=C(COc1ccc(F)cc1Br)N1CCSc2ccccc21	12	7	14	6	4
Cn1nnnc1SCC(=O)NCc1cccc(C(=O)O)c1	-1	0	-3	-15	0
c1ccc(-n2c(SCCc3ccncc3)nnc2N2CCOCC2)cc1	19	16	42*	11	-1
CC(C)OC(=O)c1cc2c(ccn2C)n1Cc1ccc2ccccc2n1	10	56*	-137	-11	-9
Cc1cccc(C)c1NC(=O)CCc1nc(CSc2nc3ccccc3o2)no1	10	-76	31*	27	3
O=C(CN1C(=O)c2ccccc2Sc2ccc(C(=O)N3CCCC3)cc21)Nc1ccccc1Cl	52*	5	-140	38*	11
Nc1ncccc1C(=O)N1CC[C@@H]2[C@H]1CCCC(=O)N2Cc1ccc(F)cc1	-4	-2	9	5	-4
COC(=O)c1nn(-c2ccc(Cl)cc2)c(=O)cc1Sc1ccc(C)cc1	26	53*	3	-3	5
CC(=O)N(O)[C@@H]1c2cc(C#N)ccc2OC(C)(C)[C@H]1O	4	34*	11	-2	2
Fc1ccc(Cc2nnc(C3(c4ccc(F)cc4)CCOCC3)o2)cc1	-2	5	5	0	0
COCC(C)Nc1ncc(-c2cnccn2)c(-c2ccc(C)s2)n1 (centres undefined)	63*	3	25	12	2
O=C(NCC(c1ccco1)N1CCCC1)c1cn(-c2ccccc2)nc1-c1cccnc1 (centres undefined)	-25	-8	-31	-11	-2
CNc1nccnc1C1CN(C(=O)c2c(C(C)C)noc2C)CCO1 (centres undefined)	6	32*	10	0	0
COc1ccccc1NS(=O)(=O)c1cc(NC(=O)c2cccc(-c3ccc(O)cc3)c2)ccc1C	35*	0	30*	7	13
COc1cccc(OC)c1C(=O)Nc1ccccc1NC(=O)c1c(OC)cccc1OC	-17	-39	-7	-15	-1
COc1ccc(/C=C/C(=O)Nc2ccccc2C#N)cc1	68*	5	.	.	8
Cc1ccc(NC(=O)c2ccc(Nc3nnc(C)c4ccccc34)cc2)cc1	52*	13	8	75*	-1
Cc1nn2c(CNS(=O)(=O)Cc3ccccc3)c(C)nc2s1	-12	0	-13	-6	1
CC(C)(C)c1cc(C(=O)N2CCC[C@H](C(=O)c3ccccc3F)C2)n[nH]1	-10	0	1	-1	3
COc1cccc(C2CC(=O)Nc3n[nH]c(C)c32)c1OCc1ccccc1C (centres undefined)	5	-2	34*	9	6
Cc1cc(C)c(NC(=O)CSc2nnc(Cc3cccc4ccccc34)n2C)c(C)c1	1	-28	-1	5	-5
Cc1ccc(C(CNC(=O)Cc2cccc(C)c2)N2CCOCC2)cc1 (centres undefined)	-4	-2	-9	-3	0
COc1ccc(NC(=O)CCN2C(=O)[C@@H]3Cc4ccccc4CN3C2=O)cc1	-2	-21	5	-1	1
SMILES	USP17 block	USP8 inh	USP30 inh	USP28 block	USP10 inh
CC(=O)N1CCc2cc(CNC(=O)Nc3cc(C)ccc3C)ccc21	43*	-1	67*	13	-2
CC(C)c1cnn2c(NCc3ccccc3)cc(NCCCCCCN)nc12	-8	3	37*	40*	3
COc1ccccc1CNc1ncnc2c1[nH]c1ccccc12	-5	-12	-33	-5	-6
Cc1noc(C)c1-c1ccc(S(=O)(=O)Nc2cccc(F)c2)cc1	-3	-5	-16	-8	5
O=C(Nc1ccc2c(c1)OCO2)c1ccc(-c2ccc(N3CCOCC3)nn2)cc1	-2	-1	-1	-15	2
O=C(COc1ccc([N+](=O)[O-])cc1Cl)c1ccc2c(c1)OCCO2	-13	-44	-35	-3	-1
COc1c(O)c2c(c3cc(C(=O)O)[nH]c13)CCN2C(N)=O	37*	7	15	14	1
O=C(Nc1ccccc1)Nc1cnc(N2CCCC2)nc1	-19	0	.	.	-1
